Test results: PubChem BioAssay (NCI)
This is part of a sample that, as a whole, favours compounds with a hit. Of some 83,000 tested, about 20% had one in any assay.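 Results are percent growth after 48 hours of single-concentration exposure. 100 means growth as in untreated cells, lower positive values show inhibition; negative values down to -100 show cell death.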 Values without a mark were called inactive. Activity calls are given as the source filed them. The calls were made as follows: active = growth percent below 10; inactive = the rest.

Assays:
Experiment in all cases: NCI-60 one-dose screen, 48 h (100 = growth as untreated, 0 = no growth, -100 = all killed)
Settings in all cases: 10 µM unless noted
DU-145 prostate = system: DU-145 prostate
K-562 leukemia = system: K-562 leukemia
MALME-3M melanoma = system: MALME-3M melanoma
MDA-MB-231 breast = system: MDA-MB-231 breast
RXF 393 renal = system: RXF 393 renal
SF-268 CNS = system: SF-268 CNS
SF-295 CNS = system: SF-295 CNS
SF-539 CNS = system: SF-539 CNS
UACC-257 melanoma = system: UACC-257 melanoma
M14 melanoma = system: M14 melanoma
HCT-15 colon = system: HCT-15 colon
HT29 colon = system: HT29 colon
SNB-75 CNS = system: SNB-75 CNS
SNB-19 CNS = system: SNB-19 CNS
U251 CNS = system: U251 CNS
PC-3 prostate = system: PC-3 prostate
SK-MEL-5 melanoma = system: SK-MEL-5 melanoma
UACC-62 melanoma = system: UACC-62 melanoma
LOX IMVI melanoma = system: LOX IMVI melanoma
SK-MEL-28 melanoma = system: SK-MEL-28 melanoma

ClCCN(CCCl)c1ccc(OCc2ccccc2)cc1
growth (DU-145 prostate): 26.3% | growth (K-562 leukemia): 73.3% | growth (MALME-3M melanoma): 90.9% | growth (MDA-MB-231 breast): 106% | growth (RXF 393 renal): 82.1% | growth (SF-268 CNS): 36% | growth (SF-295 CNS): 10.3% | growth (SF-539 CNS): 8.54% (active) | growth (UACC-257 melanoma): 74.2% | growth (M14 melanoma): 41.9% | growth (HCT-15 colon): 73.1% | growth (HT29 colon): 76.7% | growth (SNB-75 CNS): 53.8% | growth (SNB-19 CNS): 57.1% | growth (U251 CNS): 40.5% | growth (PC-3 prostate): 63.1% | growth (SK-MEL-5 melanoma): 82.7% | growth (UACC-62 melanoma): 44.2% | growth (LOX IMVI melanoma): 38.9% | growth (SK-MEL-28 melanoma): 84.1%

COC(=O)N[C@H]1CCc2c(Br)c(OC)c(OC)c(OC)c2-c2ccc(SC)c(=O)cc21
growth (DU-145 prostate): -1.4% (active) | growth (K-562 leukemia): 6.78% (active) | growth (MALME-3M melanoma): 28.6% | growth (MDA-MB-231 breast): -12.3% (active) | growth (RXF 393 renal): 16.8% | growth (SF-268 CNS): 17.7% | growth (SF-295 CNS): 9.53% (active) | growth (SF-539 CNS): -6.59% (active) | growth (UACC-257 melanoma): 67.4% | growth (M14 melanoma): 2.58% (active) | growth (HCT-15 colon): 7.69% (active) | growth (HT29 colon): 12% | growth (SNB-75 CNS): 29.1% | growth (SNB-19 CNS): 28.2% | growth (U251 CNS): 21.4% | growth (PC-3 prostate): 21.7% | growth (SK-MEL-5 melanoma): -44.6% (active) | growth (UACC-62 melanoma): 38.6% | growth (LOX IMVI melanoma): 12.1% | growth (SK-MEL-28 melanoma): 66.9%

CN(C)C(=O)Oc1ccc(Br)cc1
growth (DU-145 prostate): 107% | growth (K-562 leukemia): 96.5% | growth (MALME-3M melanoma): 98% | growth (MDA-MB-231 breast): 105% | growth (RXF 393 renal): 107% | growth (SF-268 CNS): 110% | growth (SF-295 CNS): 91.3% | growth (SF-539 CNS): 108% | growth (UACC-257 melanoma): 95% | growth (M14 melanoma): 104% | growth (HCT-15 colon): 105% | growth (HT29 colon): 109% | growth (SNB-75 CNS): 89% | growth (SNB-19 CNS): 107% | growth (U251 CNS): 98.3% | growth (PC-3 prostate): 97.1% | growth (SK-MEL-5 melanoma): 98.8% | growth (UACC-62 melanoma): 113% | growth (LOX IMVI melanoma): 96.4% | growth (SK-MEL-28 melanoma): 104%

CC1=C([Te]c2ccc(O)cc2)C(=O)c2ccccc2C1=O
growth (DU-145 prostate): 7.43% (active) | growth (K-562 leukemia): -36.6% (active) | growth (MALME-3M melanoma): 5.22% (active) | growth (MDA-MB-231 breast): 3.12% (active) | growth (RXF 393 renal): -0.398% (active) | growth (SF-268 CNS): 13.8% | growth (SF-295 CNS): -37.4% (active) | growth (SF-539 CNS): -19.1% (active) | growth (UACC-257 melanoma): 11.7% | growth (M14 melanoma): -24.2% (active) | growth (HCT-15 colon): 13.6% | growth (HT29 colon): 1.03% (active) | growth (SNB-75 CNS): -3.63% (active) | growth (SNB-19 CNS): 12.3% | growth (U251 CNS): 10% | growth (PC-3 prostate): 5.85% (active) | growth (SK-MEL-5 melanoma): -94.6% (active) | growth (UACC-62 melanoma): 5.4% (active) | growth (LOX IMVI melanoma): 5.05% (active) | growth (SK-MEL-28 melanoma): -12.4% (active)

C=COC(=O)CCN1CC1
growth (DU-145 prostate): 113% | growth (K-562 leukemia): 111% | growth (MALME-3M melanoma): 112% | growth (MDA-MB-231 breast): 103% | growth (RXF 393 renal): 111% | growth (SF-268 CNS): 106% | growth (SF-295 CNS): 101% | growth (SF-539 CNS): 103% | growth (UACC-257 melanoma): 105% | growth (M14 melanoma): 102% | growth (HCT-15 colon): 109% | growth (HT29 colon): 110% | growth (SNB-75 CNS): 101% | growth (SNB-19 CNS): 96.3% | growth (U251 CNS): 101% | growth (PC-3 prostate): 97.5% | growth (SK-MEL-5 melanoma): 105% | growth (UACC-62 melanoma): 97.9% | growth (LOX IMVI melanoma): 100% | growth (SK-MEL-28 melanoma): 113%

CCC(=O)Nc1ccc(Cl)c(Cl)c1
growth (DU-145 prostate): 115% | growth (K-562 leukemia): 97.6% | growth (MALME-3M melanoma): 102% | growth (MDA-MB-231 breast): 92.2% | growth (RXF 393 renal): 101% | growth (SF-268 CNS): 105% | growth (SF-295 CNS): 98.3% | growth (SF-539 CNS): 92.4% | growth (UACC-257 melanoma): 102% | growth (M14 melanoma): 103% | growth (HCT-15 colon): 101% | growth (HT29 colon): 91.3% | growth (SNB-75 CNS): 102% | growth (SNB-19 CNS): 107% | growth (U251 CNS): 95.7% | growth (PC-3 prostate): 88.9% | growth (SK-MEL-5 melanoma): 101% | growth (UACC-62 melanoma): 96.6% | growth (LOX IMVI melanoma): 98.3% | growth (SK-MEL-28 melanoma): 102%

Cc1cccc(N2CCN(C(C)C#N)CC2)c1 (stereo not given)
growth (DU-145 prostate): 107% | growth (K-562 leukemia): 98.4% | growth (MALME-3M melanoma): 102% | growth (MDA-MB-231 breast): 104% | growth (RXF 393 renal): 105% | growth (SF-268 CNS): 103% | growth (SF-295 CNS): 84.6% | growth (SF-539 CNS): 104% | growth (UACC-257 melanoma): 97.9% | growth (M14 melanoma): 105% | growth (HCT-15 colon): 106% | growth (HT29 colon): 105% | growth (SNB-75 CNS): 106% | growth (SNB-19 CNS): 115% | growth (U251 CNS): 103% | growth (PC-3 prostate): 102% | growth (SK-MEL-5 melanoma): 105% | growth (UACC-62 melanoma): 111% | growth (LOX IMVI melanoma): 94.7% | growth (SK-MEL-28 melanoma): 114%

C[C@]12CCc3sc(NCCc4ccccc4)nc3C1=CC[C@@H]1[C@@H]2CC[C@]2(C)C(=O)CC[C@@H]12
growth (DU-145 prostate): 33.9% | growth (K-562 leukemia): 5.14% (active) | growth (MALME-3M melanoma): 73.3% | growth (MDA-MB-231 breast): 83.1% | growth (RXF 393 renal): 20% | growth (SF-268 CNS): 83.9% | growth (SF-295 CNS): 68.4% | growth (SF-539 CNS): 64.8% | growth (UACC-257 melanoma): 87.4% | growth (M14 melanoma): 85.4% | growth (HCT-15 colon): 22.5% | growth (HT29 colon): 34.3% | growth (SNB-75 CNS): 85.5% | growth (SNB-19 CNS): 80.2% | growth (U251 CNS): 60.1% | growth (PC-3 prostate): 38.8% | growth (SK-MEL-5 melanoma): 66% | growth (UACC-62 melanoma): 75.6% | growth (LOX IMVI melanoma): 70.2% | growth (SK-MEL-28 melanoma): 83.3%
